Measured values as given in the supplement of paper PMC6555819.

Test system: VDR:RXRa (NR concentration 270 nM, RXRa partner concentration 90 nM)
Experiment: PBM binding z-score (relative to random genomic background probes); higher = stronger binding; sequences stand for … in GC…GCGATTGACAGCGTAGAATGAAGG
Method: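 Protein-binding microarray (Agilent 4x180K custom design, double-stranded 60-nt probes: 5' GC cap, 34-nt variable region, 24-nt constant primer region; full probe sequence given). Purified or IVT nuclear receptor:RXRα heterodimers (3:1 NR:RXRα, mostly 270:90 nM) or homodimers were incubated for 1 h in PBS with 2% milk and no ligand, then detected with Alexa488 antibodies. Fluorescence from o1-orientation probes (~5 replicates averaged) was converted to z-scores against 500 random hg19 background probes. Variable regions are seed direct-repeat (DR0–DR5) sites, all their single-nucleotide variants and half-site ablations.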

Sequence | PBM binding z-score
CGTCAAAGTGCAAGGTAACGTAACAGAAAGCAGC | -0.0204
AGAACGAGGGCACGCTGAGTCGATAGCAGAGTAG | 0.908
AGAATGAAGTTACCAAAGATCAGGGAAACGCTTG | -0.38
ATCGAAATGTCGACGAGGTGAGTATACACCGTTT | 0.509
GCTACTGGGGCAAAGCAGGTTACCATAAGGTTGG | 0.028
GCTAGCAGACCATTTGGGTCACTCAATGACGGGC | -0.0299
TCTATTAGTTAATTAGGGCAACCGAAACAGCGGA | 0.823
CCTCGGAGGACAGAAGTTCAGAGCTGTCCGCTTT | 0.197
AGAATGAGGTTAAGAACAGGGAAACAGAATACAT | 1.04
CGAACTAGGTCATCCAGGACACTGAATACATTGA | 5.27
CCGACTGGGGCAGAAAGGTTAACATACCATCCGG | 1.12
AGTCAATGTTCAGGACGAGGTAACGTAAAGCACG | 0.00608
CCTTACGGGTCAAGGTTATAGCACGGGTGGTACG | 3.41
AATACAGGGTCATCGTATGCCAGAGTACGCACAG | 5.08
CCTACTGGGCCCAAAAGGTCATTGATGCCGATAA | 4.63
AGTCAAAGTTCACTAGTTAACGTAAGATTCAGCT | 3.88
TCATATAGGTAATACAGGTGAAAGTTGGCATCTA | 1.46
CCCTACGGGTCAAGGTTATAGCACGGGTGGTACG | 3.26
ACCGACAGGTGATGAAGGTAACTCAGGCTATCAT | -0.148
GGTGCTAGGTCAACTGATGGTCAGCTAAAGCTCG | 1.89

Sequence | PBM binding z-score
CCTACTGGGCCCTTCAGAGGTCATTGATCATATG | 3.41
ATATGTAGGATACATCCGGGTCATTCAGGCTATG | 3.21
GTACCAAGGTGAATAGGTTGTTGATGAGTAGGCG | 1.38
CGTCAAAATTCAACTAAGGTAACGTAAAGCACGC | 0.298
ATCGAAAGGTCGAAGGTGTGTATACCCACCCGAA | 2.43
TCTTGTAGATCAGCACGTTAAGAAAGCTGGCCAA | 0.0103
CCTACTGGGCCAAAGGTCGTTGATTCCAATGCTC | 2.05
CCTTACGAGTCAAGGTTATAGCACGGGTGGTACG | 0.509
TCTCGGAGGACACGAAGGTCAGAGCTTTCCAGAG | 2.3
CGTCCTAGGTCAATGCTAGGTCAGTGAAAGCATT | 3.02
CAAACTAGGTCATCCAGGACAGTGAATACATTGA | 4.58
CGTCCATGGTCAATGCTAGGTCAGTGAAAGCATT | 0.204
CGAACGAGGCCATGAGTTGATAGCAAATGCCGAT | 0.155
ATATGTAGGTTAGCTGGGGTCATTCAGACTAGGC | 6.27
CAAACTAGATCACCGGAAGGTCAAAGTCCGCATG | 3.03
TCTCGGAGGACACGAAGGTCAGTGCTTTCCAGAG | 2.08
TCTTGTAGATCAACAGGAGGTTAAAAAAGATCGA | 0.744
CAAACTAGGTCAAGAGATCAAAGTCCGCTTCCCG | 1.59
GGAACGAAGGCATTCGAGTTGATAGCATGGCGAT | -0.337
ACTAGCAGGCCAAGTTTGGGTAACTCAAACAAAG | -0.517
